High-throughput results as filed in PubChem.
Only some compounds are listed: those with a hit (about 21% of all), similar ones and a draw of the others.
Pf growth 96h – P. falciparum growth inhibition at 96 hours; P. falciparum luciferase reporter growth, 96 h; Potency, µM (highest dose often 28.7 µM), without a hit: at the highest dose activity change, negative = inhibition, actives largely listed as inhibitors; 320,000 compounds, 6.9% hits; AID 504834; further: potency means the concentration at half of the fitted maximal effect; on the % scale 0 is the no-effect control and ±100 the full control effect
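96 h incubation, 37 C, 5% CO2, of luciferase-reporter P. falciparum-infected RBCs (2% hematocrit, 0.05% parasitemia final) with test compounds; endpoint luminescence.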
Pf growth 48h – P. falciparum growth inhibition at 48 hours (one generation); P. falciparum luciferase growth in erythrocytes, 48 h; Potency, µM (titrated, usually from 28.7 µM), inactives show at the top dose activity change, negative = inhibition, hits mostly inhibitors; 310,000 compounds, 5.9% hits; AID 504832; further: potency means the concentration at half of the fitted maximal effect; on the % scale 0 is the no-effect control and ±100 the full control effect
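First compound was added to culture medium, then infected red cells at 0.1% parasitemia and 2% hematocrit (final). After incubation at 37 C under 5% CO2, luciferase detection reagent was dispensed and light output recorded.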
Cycloheximide cs – counter-screen for Shiga toxin inhibitors: cycloheximide protein synthesis inhibition. cell reporter, cycloheximide protein synthesis inhibition counterscreen. max response, %. 300,000 compounds, 12% hits. AID 2314; in the data active means max response mostly above about 13%, no sharp cut-off; inactive means mostly below about 14%; further: read at 38.3 µM for the half of the compounds with a filed dose; 0% is about no effect
NS1 inh – influenza NS1 inhibition; Potency, µM (series often up to 46.1 µM), for inactives: at the highest dose activity, positive = more growth; 270,000 compounds, 0.4% hits; calls by dose curve; further: potency means the concentration at half of the fitted maximal effect; actives are rising curves; nearly all actives have a fitted effect of over 50% in size
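Growth recovery, yeast-based: influenza A NS1 expressed in S. cerevisiae causes slow growth, and suppressors are detected by OD600. The parent strain without NS1 is used as positive control.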
Shiga inhibitor – Shiga toxin inhibition; Vero cells, Shiga toxin protein synthesis inhibition reporter; 290,000 compounds, 9.2% hits; inhibition, % at 38.7 µM; in the data active means inhibition mostly above about 28%, no sharp cut-off; inactive means mostly below about 43%; further: 0% is about no effect
SARS PLpro yeast – inhibitors of SARS-CoV papain-like protease in yeast. S. cerevisiae expressing SARS-CoV PLpro, growth rescue. Potency, µM (highest dose often 32.9 µM), without a hit: top-dose activity, positive = growth rescue, hits mostly activators. 330,000 compounds, 0.19% hits. AID 485353; calls by dose curve; further: potency means the concentration at half of the fitted maximal effect; 0% is about no effect; nearly all actives have a fitted effect of over 55% in size
* hit, by the source's call; ? = inconclusive; / = no result shown; + = active, no number. Unless noted, the call rests on the fitted dose curve; in most records, active means well fitted inhibition curve with a large enough effect; inconclusive means small, poorly fitted or top-dose-only effect, or another doubt; inactive means no such curve, though single readings can be large or run the other way.

SMILES	Pf growth 96h	Pf growth 48h	Cycloheximide cs	NS1 inh	Shiga inhibitor	SARS PLpro yeast
S=c1[nH]c(-c2ccccc2)cn1/N=C/c1cccc2ccccc12	?	?	16	/	33	4%
Cc1noc(C)c1C(=O)N1CCC2(CC1)Oc1ccc(F)cc1C(=O)C21CC(c2ccc(Cl)cc2)=NO1 (stereo unspecified)	?	12µM*	-4	2%	-7	2%
CCCC(=O)NCc1ccncc1	19%	2%	-3	4%	-7	1%
O=C(CC(c1ccccc1)c1cc(Cl)ccc1O)NCCCN1CCOCC1 (stereo unspecified)	-13%	?	-1	2%	-4	0%
COc1ccc2[nH]c(=O)c(CN(CC3CCCO3)C(=S)Nc3ccc(C)cc3)cc2c1 (stereo unspecified)	12%	21%	-4	2%	2	0%
COc1ccc(-c2ccc(=O)n(Cc3ccc([N+](=O)[O-])cc3)n2)cc1	9%	-18%	-1	/	-4	-13%
COc1cc(/C=C(\C#N)c2nn(CCO)c(N)c2C#N)cc(OC)c1OC	-15%	7.4µM*	-3	-2%	-4	7%
O=C1c2ccccc2C(=O)N1CCc1c[nH]c2ccccc12	0%	88%	48*	-6%	95*	-1%
O=C1[C@@H]2Cc3c([nH]c4ccccc34)C(c3ccc(Cl)cc3)N2C(=O)CN1CCO (stereo partly specified)	10%	?	-4	-4%	18	-2%
Nc1nc(NCc2ccco2)nc(Nc2ccccc2)c1[N+](=O)[O-]	-23%	-3%	-2	-4%	-6	0%
O=[N+]([O-])c1ccccc1/C=C/CN1CCN(Cc2ccc3c(c2)OCO3)CC1	235%	?	-2	1%	3	1%
Cc1cccc(OCC(=O)NC2CCCCCC2)c1C	?	-13%	4	10%	-16	2%
COc1cc(-c2nnc(COC(=O)CSc3cc(C)c4ccccc4n3)o2)cc(OC)c1OC	2%	?	-3	-38%	-9	-2%
O=C(NCc1ccco1)/C(=C\C=C\c1ccccc1)NC(=O)c1ccccc1Br	-21%	?	7	-4%	16	-5%
CC(OC(=O)CNC(=O)c1cccs1)C(=O)Nc1ccc(S(N)(=O)=O)cc1 (stereo unspecified)	-9%	33%	/	/	/	2%
COc1cccc(CNc2ccc([N+](=O)[O-])cc2Cl)c1O	-17%	-8%	39*	/	44	-12%
CCc1cc[n+](C2=C([O-])c3ccccc3C(=O)/C2=N\S(=O)(=O)c2cccs2)cc1	?	4.1µM*	14	14%	26	-17%
Cc1nc(NC2=NCN(C3CCCCC3C)CN2)nc2ccccc12 (stereo unspecified)	?	13µM*	9	-10%	-3	0%
CCOc1ccc(NC(=O)CSc2nnc(CCNC(=O)c3ccc(OC)cc3)n2C)cc1	13%	/	9	-9%	6	9%
O=C(Nc1nccs1)c1ccc(Br)cc1	0%	0%	27*	-21%	133*	14%
O=C1CN(C(=O)/C=C/c2ccccc2)CCN1	-10%	10%	-2	-4%	-4	1%
CC(=O)Nc1ccc(SCC(c2ccccc2)N2CCN(CC(C)C)CCC2=O)cc1 (stereo unspecified)	/	/	15	/	14	/
Cc1cccc2sc(NC(=O)CSc3cn[nH]n3)nc12	37%	19%	1	-3%	27	-1%
CCc1nnc(NC(=O)CSc2ncc(-c3ccccc3)[nH]2)s1	/	24%	38*	14%	20	-7%
CC1=C(C(=O)Nc2ccc(C(=O)NC(C)c3ccccc3)cc2)SCCO1 (stereo unspecified)	-1%	?	5	1%	7	5%
SMILES	Pf growth 96h	Pf growth 48h	Cycloheximide cs	NS1 inh	Shiga inhibitor	SARS PLpro yeast
COc1cc(C(c2nnnn2C2CCCC2)N2CCN(C(=O)c3ccco3)CC2)cc(OC)c1OC (stereo unspecified)	5%	-19%	-2	-2%	-7	-2%
O=C(CSc1nnc2c(Cl)cc(C(F)(F)F)cn12)NCc1ccc(F)cc1	8.3µM*	?	4	16%	21	-1%
CC(C)=C(NC(=O)c1ccccc1)C(=O)Nc1cccc(C)c1	-20%	3%	1	2%	-5	9%
O=C(N/N=C/c1ccc([N+](=O)[O-])o1)c1sc2ccccc2c1Cl	1.7µM*	?	-2	-42%	4	-21%
Cc1cccn2c(/C=N/OCc3ccc(F)cc3)c(-c3ccc(Cl)cc3)nc12	12µM*	?	-2	-6%	-4	6%
CC(C)[C@H](NC(=O)c1ccco1)C(=O)OCC(=O)NC12CC3CC(CC(C3)C1)C2	-2%	8%	21*	/	59*	6%
Cc1ccc(-c2nc(NC(=O)CSc3cc(C)c4ccccc4n3)ns2)cc1	15µM*	30%	-3	4%	-9	13%
Cc1nn(Cc2ccc(Cl)cc2Cl)c(C)c1NC(=O)CCl	10µM*	0.59µM*	8	-1%	6	17%
Cc1ccc(-n2nc3c(N4CCC(C(=O)N5CCN(C)CC5)CC4)nnc(C)c3c2C)cc1	?	?	-9	-4%	-10	4%
CCCCCCCNC1=CC(=O)CC(c2ccccc2)C1 (stereo unspecified)	?	9.3µM*	12	-12%	9	14%
Cc1cccc(NC(=O)c2cc(-c3ccccn3)nc3ccccc23)c1C	2%	?	1	-3%	-16	0%
COC(=O)c1sc2nc(N)c(C#N)cc2c1N	-14%	57%	30*	27%	73*	17%
CCC1SC(CC)C(=O)N(CC(=O)Nc2ccc3c(c2)OCO3)C1=O (stereo unspecified)	37%	7%	-2	-4%	-15	-6%
Cc1ccc(-c2n[nH]c(=O)c3ccccc23)cc1S(=O)(=O)NCCO	/	15%	2	6%	-9	-1%
Cc1cc(/C=C\c2ccc3cc(N(C)C)ccc3[n+]2C)c(C)n1-c1ccccc1	0.0033µM*	0.26µM*	/	/	/	/
CCOC(=O)[C@H]1[C@H]2COc3ccc(OC)cc3[C@@H]2N2C(=O)CN(Cc3ccc(C)cc3)C(=O)[C@@]12C	3.7µM*	10µM*	/	/	/	3%
CC1CCC2C(=O)N(c3cccc(C(=O)Nc4ccccc4Cl)c3)C(=O)C2C1 (stereo unspecified)	12µM*	-14%	1	-4%	25	12%
BrC(=C\c1ccccc1)/C=N/N1CCN(c2ccccn2)CC1	7%	9%	40*	-16%	38*	-29%
CCOc1nc(-c2ccccc2Cl)ccc1C#N	-16%	-5%	9	-3%	-7	-1%
CCN1CCN(C2=NC(=O)/C(=C/c3ccc(C)o3)S2)CC1	13µM*	-2%	25	0%	4	-1%
Cc1ccc2nc3c(cc(S(=O)(=O)c4ccccc4)c(=N)n3Cc3ccco3)c(=O)n2c1	-19%	-78%	33*	4%	39*	1%
N#Cc1c(/N=C\c2ccc(O)c([N+](=O)[O-])c2)sc2c1CCCC2	82%	72%	44*	1%	45	-2%
COCCCNC(=S)NNC(=O)c1ccoc1C	?	4%	4	3%	2	-5%
Cc1cc(C(=O)CSc2nnc(CCC(N)=O)n2C)c(C)n1C1CC1	7%	13%	/	/	/	3%
CCOc1ccccc1CN1CCN(CC2=Cc3cc(OC)ccc3OC2)CC1CCO (stereo unspecified)	?	9.3µM*	1	4%	-8	0%
COc1ccc(NC(=O)C2CCCN(c3nccc(C)n3)C2)cc1 (stereo unspecified)	10µM*	-12%	-2	/	16	5%
